The assay concerns Trichoderma virens ATCC 9645. In words: growth yield (OD600) with compound + IPBC relative to untreated control; higher = less growth inhibition. Conditions: compound concentration: 100 uM, IPBC concentration: 200 ng/ml. The gist of the method:
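Plates were read for OD600 at 40 h and 72 h after Trichoderma virens ATCC 9645 spores (15,000 spores ml^−1 in potato dextrose broth) were grown at 30 °C with library compounds at 100 μM final, with or without a biocide at 200 ng ml^−1. Growth is stated relative to the control with neither agent, as the mean of duplicate screens.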

Structures can show the parent of a compound that is named as a salt. ± gives the standard error. Out of some 1,300 compounds screened, about 130 (10%) showed an effect of 50% or more. The sample as a whole holds a higher share of strong results than the screen did.

For `O=[N+]([O-])O[C@@H]1CO[C@H]2[C@@H]1OC[C@@H]2O` [Isosorbide mononitrate] + CCCCNC(=O)OCC#CI [3-iodo-2-propynyl butylcarbamate (IPBC)], the growth yield (40 h) amounted to 88.2 ± 4% and the growth yield (72 h) came to 91.3 ± 4.1%.

As to `CCN(C(C)=O)c1cccc(-c2ccnc3c(C#N)cnn23)c1` [Zaleplon] + CCCCNC(=O)OCC#CI [3-iodo-2-propynyl butylcarbamate (IPBC)], the growth yield (40 h) was 81.009 ± 1e-14% and the growth yield (72 h) stood at 88.94 ± 0.42%.

As to `Cc1c(NC(C)C)c(=O)n(-c2ccccc2)n1C` [Isopyrin hydrochloride] + CCCCNC(=O)OCC#CI [3-iodo-2-propynyl butylcarbamate (IPBC)], the growth yield by setting is: (40 h) 87 ± 2.5%; (72 h) 91.24 ± 0.63%.

Take `CC1(C)S[C@@H]2[C@H](NC(=O)Cc3ccccc3)C(=O)N2[C@H]1C(=O)O` [Benzathine benzylpenicillin] + CCCCNC(=O)OCC#CI [3-iodo-2-propynyl butylcarbamate (IPBC)]: the growth yield by setting is: (40 h) 102 ± 12%; (72 h) 98 ± 9.9%.

On to `CC1(C)S[C@@H]2[C@H](NC(=O)Cc3ccccc3)C(=O)N2[C@H]1C(=O)O` [Benzylpenicillin sodium] + CCCCNC(=O)OCC#CI [3-iodo-2-propynyl butylcarbamate (IPBC)], for which the growth yield (40 h) was 82.1 ± 6.2% and the growth yield (72 h) came to 97.1 ± 6.1%.

`CCCCc1ncc(/C=C(\Cc2cccs2)C(=O)O)n1Cc1ccc(C(=O)O)cc1` [Eprosartan mesylate] + CCCCNC(=O)OCC#CI [3-iodo-2-propynyl butylcarbamate (IPBC)]: the growth yield reads like this: (40 h) 112 ± 9.7%; (72 h) 109 ± 4.1%.

For `CCOC(=O)C1=C(C)NC(C)=C(C(=O)OC)C1c1cccc(Cl)c1Cl` (stereo not given) [Felodipine] + CCCCNC(=O)OCC#CI [3-iodo-2-propynyl butylcarbamate (IPBC)], the growth yield (40 h) turned out to be 77.5 ± 8.3% and the growth yield (72 h) was 92.9 ± 1.9%.

For the compound `COC(=O)C1=C(C)NC(C)=C(C(=O)OC)C1c1ccccc1[N+](=O)[O-]` [Nifedipine] + CCCCNC(=O)OCC#CI [3-iodo-2-propynyl butylcarbamate (IPBC)], the growth yield was determined as 42.41 ± 0.16% (40 h) and 55.48 ± 0.52% (72 h).

Consider `COC(=O)C1=C(C)NC(C)=C(C(=O)OCC(C)C)C1c1ccccc1[N+](=O)[O-]` (stereo not given) [Nisoldipine] + CCCCNC(=O)OCC#CI [3-iodo-2-propynyl butylcarbamate (IPBC)], for which the growth yield (40 h) was 41.3 ± 8.3% and the growth yield (72 h) worked out at 34.71 ± 0.1%.

For `COCCOC(=O)C1=C(C)NC(C)=C(C(=O)OC(C)C)C1c1cccc([N+](=O)[O-])c1` (stereo not given) [Nimodipine] + CCCCNC(=O)OCC#CI [3-iodo-2-propynyl butylcarbamate (IPBC)], the growth yield runs as follows: (40 h) 79.7 ± 7.9%; (72 h) 87.3 ± 1.3%.

On to `COC(=O)C1=C(C)NC(C)=C(C(=O)OCCN(C)Cc2ccccc2)C1c1cccc([N+](=O)[O-])c1` (stereo not given) [Nicardipine hydrochloride] + CCCCNC(=O)OCC#CI [3-iodo-2-propynyl butylcarbamate (IPBC)], for which the growth yield was 73.1 ± 1.6% (40 h) and 94.7 ± 2.2% (72 h).

Take `CCOC(=O)C1=C(C)NC(C)=C(C(=O)OC)C1c1cccc([N+](=O)[O-])c1` (stereo not given) [Nitrendipine] + CCCCNC(=O)OCC#CI [3-iodo-2-propynyl butylcarbamate (IPBC)]: the growth yield (40 h) was 79.58 ± 0.48% and the growth yield (72 h) is 85.7 ± 1.1%.

Regarding `CCCCc1nc(Cl)c(CO)n1Cc1ccc(-c2ccccc2-c2nnn[nH]2)cc1` [Losartan] + CCCCNC(=O)OCC#CI [3-iodo-2-propynyl butylcarbamate (IPBC)], the growth yield was found to be 98.3 ± 6.2% (40 h) and 96.7 ± 5.7% (72 h).

As for `CC[C@@H](CO)NC(=O)[C@@H]1C=C2c3cccc4[nH]cc(c34)C[C@H]2N(C)C1` [Methylergometrine maleate] + CCCCNC(=O)OCC#CI [3-iodo-2-propynyl butylcarbamate (IPBC)], the growth yield reads like this: (40 h) 79.7 ± 4.8%; (72 h) 88 ± 2%.

In the case of `NS(=O)(=O)c1cc2c(cc1Cl)NC(CC1CCCC1)NS2(=O)=O` (stereo not given) [Cyclopenthiazide] + CCCCNC(=O)OCC#CI [3-iodo-2-propynyl butylcarbamate (IPBC)], the growth yield was 88.8 ± 1.4% (40 h) and 98.48 ± 0.32% (72 h).

For the compound `NCc1ccccc1CC(=O)N[C@@H]1C(=O)N2C(C(=O)O)=C(CSc3nnnn3CC(=O)O)CS[C@H]12` [Ceforanide] + CCCCNC(=O)OCC#CI [3-iodo-2-propynyl butylcarbamate (IPBC)], the growth yield by setting is: (40 h) 92.3 ± 5.6%; (72 h) 97.1 ± 2.1%.

In the case of `CCC1(c2ccc(N)cc2)CCC(=O)NC1=O` (stereo not given) [Glutethimide, para-amino] + CCCCNC(=O)OCC#CI [3-iodo-2-propynyl butylcarbamate (IPBC)], the growth yield turned out to be 111 ± 4.1% (40 h) and 112 ± 4.5% (72 h).

For the compound `CC(NC(C)(C)C)C(=O)c1cccc(Cl)c1` (stereo not given) [Bupropion hydrochloride] + CCCCNC(=O)OCC#CI [3-iodo-2-propynyl butylcarbamate (IPBC)], the growth yield was 92.1 ± 5.4% (40 h) and 98.5 ± 3% (72 h).

On to `COc1cccc(N(C)C(=S)Oc2ccc3c(c2)CCCC3)n1` [Liranaftate] + CCCCNC(=O)OCC#CI [3-iodo-2-propynyl butylcarbamate (IPBC)], for which the growth yield (40 h) stood at 0% and the growth yield (72 h) came to 0%.

As to `NCC(O)c1ccc(O)cc1` (racemic) [(+,-)-Octopamine hydrochloride] + CCCCNC(=O)OCC#CI [3-iodo-2-propynyl butylcarbamate (IPBC)], the growth yield reads like this: (40 h) 97.4 ± 12%; (72 h) 95 ± 4.6%.

For `CC(=O)N(CC(O)CO)c1c(I)c(C(=O)NCC(O)CO)c(I)c(C(=O)NCC(O)CO)c1I` (stereo not given) [Iohexol] + CCCCNC(=O)OCC#CI [3-iodo-2-propynyl butylcarbamate (IPBC)], the growth yield worked out at 91.2 ± 8.3% (40 h) and 93.7 ± 5.6% (72 h).

For the compound `Clc1ccc(CSC(Cn2ccnc2)c2ccc(Cl)cc2Cl)cc1` (stereo not given) [Sulconazole nitrate] + CCCCNC(=O)OCC#CI [3-iodo-2-propynyl butylcarbamate (IPBC)], the growth yield was determined as 3.02 ± 0.16% (40 h) and 2.41 ± 0.1% (72 h).

Consider `Clc1ccc(C(Cn2ccnc2)OCc2c(Cl)cccc2Cl)c(Cl)c1` (stereo not given) [Isoconazole] + CCCCNC(=O)OCC#CI [3-iodo-2-propynyl butylcarbamate (IPBC)], for which the growth yield runs as follows: (40 h) 4.13 ± 0.64%; (72 h) 2.83 ± 0.32%.

As for `O=C(O)/C=C/c1ccc(Cn2ccnc2)cc1` [Ozagrel hydrochloride] + CCCCNC(=O)OCC#CI [3-iodo-2-propynyl butylcarbamate (IPBC)], the growth yield reads like this: (40 h) 105 ± 12%; (72 h) 103 ± 8.7%.

`Clc1ccc(COC(Cn2ccnc2)c2ccc(Cl)cc2Cl)cc1` (stereo not given) [Econazole nitrate] + CCCCNC(=O)OCC#CI [3-iodo-2-propynyl butylcarbamate (IPBC)]: the growth yield by setting is: (40 h) 3.18 ± 0.32%; (72 h) 2.73 ± 0.42%.

Consider `Clc1ccc(C(Cn2ccnc2)OCc2ccsc2Cl)c(Cl)c1` (stereo not given) [Tioconazole] + CCCCNC(=O)OCC#CI [3-iodo-2-propynyl butylcarbamate (IPBC)], for which the growth yield was determined as 3.65 ± 0.16% (40 h) and 2.52% (72 h).

Consider `CC(c1cc2ccccc2s1)N(O)C(N)=O` (stereo not given) [Zileuton] + CCCCNC(=O)OCC#CI [3-iodo-2-propynyl butylcarbamate (IPBC)], for which the growth yield was 89.1 ± 3.3% (40 h) and 90.8 ± 2.1% (72 h).

For `NCCCCCC(=O)O` [Aminocaproic acid] + CCCCNC(=O)OCC#CI [3-iodo-2-propynyl butylcarbamate (IPBC)], the growth yield runs as follows: (40 h) 103 ± 13%; (72 h) 98.9 ± 6.8%.

Take `Nc1ncnc2c1ncn2C1OC(COP(=O)(O)O)C(O)C1O` (stereo not given) [Adenosine 5'-monophosphate monohydrate] + CCCCNC(=O)OCC#CI [3-iodo-2-propynyl butylcarbamate (IPBC)]: the growth yield is 79.4 ± 1.3% (40 h) and 91.2 ± 1.1% (72 h).

As for `CC(C)(C)NC(=O)[C@@H]1CN(Cc2cccnc2)CCN1C[C@@H](O)C[C@@H](Cc1ccccc1)C(=O)N[C@H]1c2ccccc2C[C@H]1O` [Indinavir sulfate] + CCCCNC(=O)OCC#CI [3-iodo-2-propynyl butylcarbamate (IPBC)], the growth yield was determined as 88.5 ± 3.3% (40 h) and 89.78 ± 0.84% (72 h).

Regarding `Cc1nnc(NS(=O)(=O)c2ccc(N)cc2)s1` [Sulfamethizole] + CCCCNC(=O)OCC#CI [3-iodo-2-propynyl butylcarbamate (IPBC)], the growth yield runs as follows: (40 h) 93.7 ± 8.9%; (72 h) 97.3 ± 7.1%.

On to `Cc1cc(/C=C/c2ccc3cc(N(C)C)ccc3[n+]2C)c(C)n1-c1ccccc1` [Pyrvinium pamoate] + CCCCNC(=O)OCC#CI [3-iodo-2-propynyl butylcarbamate (IPBC)], for which the growth yield (40 h) was determined as 111 ± 4.5% and the growth yield (72 h) came out at 111 ± 3.1%.

Take `C[N+]1(C)CCCC(OC(=O)C(O)(c2ccccc2)c2ccccc2)C1` (stereo not given) [Mepenzolate bromide] + CCCCNC(=O)OCC#CI [3-iodo-2-propynyl butylcarbamate (IPBC)]: the growth yield came to 83.2% (40 h) and 85.7 ± 0.94% (72 h).

Consider `C=CCSCC1Nc2cc(Cl)c(S(N)(=O)=O)cc2S(=O)(=O)N1` (stereo not given) [Althiazide] + CCCCNC(=O)OCC#CI [3-iodo-2-propynyl butylcarbamate (IPBC)], for which the growth yield was 98.16 ± 0.32% (40 h) and 96.7 ± 0.21% (72 h).

Turning to `CC=CC(=O)N(CC)c1ccccc1C` [Crotamiton] + CCCCNC(=O)OCC#CI [3-iodo-2-propynyl butylcarbamate (IPBC)], the growth yield (40 h) was determined as 98.8 ± 5.1% and the growth yield (72 h) was found to be 102 ± 2.2%.

Consider `CCN1CCC[C@H]1CNC(=O)c1c(OC)ccc(Br)c1OC` [Remoxipride Hydrochloride] + CCCCNC(=O)OCC#CI [3-iodo-2-propynyl butylcarbamate (IPBC)], for which the growth yield (40 h) came to 101 ± 3.5% and the growth yield (72 h) amounted to 99 ± 1.5%.

In the case of `Clc1ccc(CCC(Cn2ccnc2)Sc2c(Cl)cccc2Cl)cc1` (stereo not given) [Butoconazole nitrate] + CCCCNC(=O)OCC#CI [3-iodo-2-propynyl butylcarbamate (IPBC)], the growth yield runs as follows: (40 h) 3.18%; (72 h) 2.62 ± 0.1%.

As for `C=CCOC(Cn1ccnc1)c1ccc(Cl)cc1Cl` (stereo not given) [Enilconazole] + CCCCNC(=O)OCC#CI [3-iodo-2-propynyl butylcarbamate (IPBC)], the growth yield is 3.34 ± 0.16% (40 h) and 2.94 ± 0.21% (72 h).

In the case of `Clc1ccc(CO/N=C(\Cn2ccnc2)c2ccc(Cl)cc2Cl)c(Cl)c1` [Oxiconazole Nitrate] + CCCCNC(=O)OCC#CI [3-iodo-2-propynyl butylcarbamate (IPBC)], the growth yield is, setting by setting: (40 h) 3.49 ± 0.32%; (72 h) 2.1 ± 0.21%.

On to `Clc1ccc(COC(Cn2ccnc2)c2ccc(Cl)cc2Cl)c(Cl)c1` (stereo not given) [Miconazole] + CCCCNC(=O)OCC#CI [3-iodo-2-propynyl butylcarbamate (IPBC)], for which the growth yield is, setting by setting: (40 h) 2.8591 ± 3.6e-15%; (72 h) 2.41 ± 0.1%.

The record behind these values is the supplement of paper PMC8007513.
